The text below walks through data of the supplement of paper PMC13380429.

Assay [1] relates to Vero E6 infected with SARS-CoV-2. Put plainly: morphology score (similarity to uninfected cells); higher = more like uninfected cells. The conditions noted are these: 24 h.
The test system is the same in assay [2]. The assay can be described thus: SARS-CoV-2 infection rate relative to infected DMSO; higher = more infection, active = 60 or less. The conditions noted are these: 24 h.

In turn, `CC(C)c1ccc(NC(=O)Cn2cnc3c2c(=O)n(C)c(=O)n3C)cc1` (10 µM) came in with a morphology score in assay [1] of 0.0452. The SARS-CoV-2 infection rate in assay [2] was 109% (inactive).
For `CC(=O)OCC1=C(C(=O)O)N2C(=O)[C@@H](N)[C@H]2SC1` [7-aminocephalosporanic-acid] (10 µM) the same measures were -0.0363 and 104% (inactive).
For `CN1C(=O)OC(C)(C)C1=O` [trimethadione] (10 µM) the same measures were 0.1 and 106% (inactive).
For `CCCCCOc1ccc(-c2ccc(-c3ccc(C(=O)N[C@H]4C[C@@H](O)[C@@H](O)NC(=O)[C@@H]5[C@@H](O)[C@@H](C)CN5C(=O)[C@H]([C@@H](C)O)NC(=O)[C@H]([C@H](O)[C@@H](O)c5ccc(O)cc5)NC(=O)[C@@H]5C[C@@H](O)CN5C(=O)[C@H]([C@@H](C)O)NC4=O)cc3)cc2)cc1` [anidulafungin] (10 µM) the same measures were -0.164 and 110% (inactive).
In the case of `CCOc1ccccc1-n1c(C(C)N2CCN(C(=O)COc3ccc(Cl)cc3)CC2)nc2ccccc2c1=O` (centres undefined) [erastin] (0.833333 µM), the morphology score in assay [1] was -0.0506. The SARS-CoV-2 infection rate in assay [2] was 86% (inactive).
For `C#C[C@]1(OC(C)=O)CC[C@H]2[C@@H]3CCC4=CC(=NO)CC[C@@H]4[C@H]3CC[C@@]21CC` (mixture of isomers) [norgestimate] (10 µM) the same measures were 0.111 and 108% (inactive).
For `CC1(C)CC[C@]2(NC(=O)C(C)(F)F)CC[C@]3(C)[C@H](C(=O)C=C4[C@@]5(C)C=C(C#N)C(=O)C(C)(C)[C@@H]5CC[C@]43C)[C@@H]2C1` [Omaveloxolone (RTA-408)] (10 µM) the same measures were -0.212 and 112% (inactive).
For `CC(C)OC(=O)OCOP(=O)(CO[C@H](C)Cn1cnc2c(N)ncnc21)OCOC(=O)OC(C)C` [tenofovir-disoproxil] (10 µM) the same measures were -0.00661 and 116% (inactive).
In assay [1], `O=C(NCc1ccccc1)OCCO` [buramate] (10 µM) gave a morphology score of 0.237. In assay [2], the SARS-CoV-2 infection rate is 84.5% (inactive).
For `COc1ccc(OC)c([C@@H](O)CNC(=O)CN)c1` [midodrine] (10 µM) the same measures were -0.0583 and 108% (inactive).
For `CNC(=O)[C@@H](c1ccccc1)N1CCc2cc(OC)c(OC)cc2[C@@H]1CCc1ccc(C(F)(F)F)cc1` [almorexant] (10 µM) the same measures were -0.0542 and 105% (inactive).
`C[C@]12CC[C@H]3[C@@H](CC[C@@]45O[C@@H]4C(O)=C(C#N)C[C@]35C)[C@@H]1CC[C@@H]2O` [trilostane] (10 µM) gave a morphology score in assay [1] of -0.0579. For the same compound, in assay [2], the SARS-CoV-2 infection rate is 104% (inactive).
As to `O=C(Nc1ccc(N2CCC(C(=O)N3CCOCC3)CC2)cc1)c1cnc(Oc2ccccc2)nc1` (10 µM), the morphology score in assay [1] was -0.02. Also, the SARS-CoV-2 infection rate in assay [2] was 114% (inactive).
For the compound `NC(=O)c1ccc2[nH]ccc2c1` (10 µM), the morphology score in assay [1] was found to be 0.192. For the same compound, the SARS-CoV-2 infection rate in assay [2] is 87.5% (inactive).
For `Cc1ncc([N+](=O)[O-])n1CC(O)CN1CCOCC1` (centres undefined) [morinidazole] (10 µM) the same measures were 0.12 and 111% (inactive).
In turn, `OCc1cc([C@@H](O)CNCCCCCCOCCOCc2c(Cl)cccc2Cl)ccc1O` [vilanterol] (10 µM) showed a morphology score in assay [1] of 0.0228. The SARS-CoV-2 infection rate in assay [2] was 111% (inactive).
For `Cc1ccccc1/N=N/c1ccc(/N=N/c2c(O)ccc3ccccc23)c(C)c1` [sudan-IV] (10 µM) the same measures were 0.126 and 92% (inactive).
For `O=C(c1ccc(/C=C/c2n[nH]c3ccccc23)cc1)N1CCNCC1` (10 µM) the same measures were 0.964 and 94.5% (inactive).
For `CC(C)=CCC/C(C)=C/CC/C(C)=C/CSc1ccccc1C(N)=O` [farnesyl-thiosalicylic-acid-amide] (10 µM) the same measures were 0.012 and 110% (inactive).
Turning to `Fc1ccc(-n2cc(CCCCN3CCC4(CC3)OCc3ccccc34)c3ccccc32)cc1` [siramesine] (0.833333 µM), the morphology score in assay [1] was 0.0919. Further, the SARS-CoV-2 infection rate in assay [2] is 94.5% (inactive).
As to `CN(C)CCN(Cc1cccs1)c1ccccn1` [methapyrilene] (10 µM), the morphology score in assay [1] was -0.165. Also, the SARS-CoV-2 infection rate in assay [2] is 113% (inactive).
In turn, `COc1cccc(CCc2ccccc2OCC[C@@H]2C[C@@H](O)CN2C)c1` (10 µM) yielded a morphology score in assay [1] of 0.533. For the same compound, the SARS-CoV-2 infection rate in assay [2] is 54.5% (active).
For `COc1cc(Nc2nc3ccccc3nc2NS(=O)(=O)c2ccc(NC(=O)c3ccc(C)c(OC)c3)cc2)cc(OC)c1` (10 µM) the same measures were 0.0476 and 119% (inactive).
On to `C[C@]12CCC(=O)C=C1[C@@H]1C[C@@H]1[C@H]1[C@@H]3[C@@H]4C[C@@H]4[C@@]4(CCC(=O)O4)[C@@]3(C)CC[C@@H]12` [drospirenone] (10 µM), for which, in assay [1], the morphology score was 0.176. The SARS-CoV-2 infection rate in assay [2] was 101% (inactive).
For `C#CC1(OCC(O)CN2CCN(c3cccc(C(F)(F)F)c3)CC2)CCCCC1` (centres undefined) [terciprazine] (10 µM) the same measures were 0.107 and 104% (inactive).
Regarding `CCNCC(O)c1cccc(O)c1` (centres undefined) [etilefrine] (10 µM), the morphology score in assay [1] was found to be 0.131. Moreover, the SARS-CoV-2 infection rate in assay [2] was 100% (inactive).
In assay [1], `Cc1ccc(C(=O)Nc2cccc(C(F)(F)F)c2)cc1Nc1nc(-c2cccnc2)nc2c1cnn2C` (10 µM) registered a morphology score of -0.0613. The SARS-CoV-2 infection rate in assay [2] is 74% (inactive).
For `O=c1cc(-c2ccc(O)c(O)c2)oc2cc(O)cc(O)c12` [luteolin] (10 µM) the same measures were 0.167 and 110% (inactive).
In turn, `Cn1nc(-c2ccc(C(F)(F)F)cc2)nc2c(=O)n(C)c(=O)nc1-2` [walrycin-B] (0.833333 µM) had a morphology score in assay [1] of 0.4. Moreover, in assay [2], the SARS-CoV-2 infection rate was 86.5% (inactive).
`C=C1c2cccc(O)c2C(=O)C2=C(O)[C@]3(O)C(=O)C(C(N)=O)=C(O)[C@@H](N(C)C)[C@@H]3[C@@H](O)[C@H]12` [methacycline] (0.833333 µM) gave a morphology score in assay [1] of 0.0945. Besides, in assay [2], the SARS-CoV-2 infection rate is 103% (inactive).
For `CC(=O)N[C@@H](CC(=O)O)C(=O)N[C@@H](CCC(=O)O)C(=O)O` [spaglumic-acid] (10 µM) the same measures were 0.121 and 88.5% (inactive).
As for `CCOC(=O)NNc1ccc(N(CC)CC(C)O)nn1` (centres undefined) [cadralazine] (10 µM), the morphology score in assay [1] turned out to be 0.0865. Also, the SARS-CoV-2 infection rate in assay [2] was 108% (inactive).
For `C=C[C@@H]1C[C@]1(NC(=O)[C@@H]1C[C@@H]2CN1C(=O)[C@H](C(C)(C)C)NC(=O)O[C@@H]1C[C@H]1CCCCCc1nc3ccc(OC)cc3nc1O2)C(=O)NS(=O)(=O)C1CC1` [grazoprevir] (10 µM) the same measures were 0.0897 and 109% (inactive).
Turning to `Cc1ccc(F)cc1C(=O)Nc1ccc(C(=O)N2Cc3cccn3Cc3ccccc32)c(Cl)c1` [lixivaptan] (10 µM), in assay [1], the morphology score came out at 0.0414. The SARS-CoV-2 infection rate in assay [2] is 111% (inactive).
For `COc1cc(Nc2ncc(F)c(Nc3ccc4c(n3)NC(=O)C(C)(C)O4)n2)cc(OC)c1OC` (10 µM), in assay [1], the morphology score came to 0.09. Further, the SARS-CoV-2 infection rate in assay [2] is 124% (inactive).
For `CNS(=O)(=O)Cc1ccc2[nH]cc(CCN(C)C)c2c1` [sumatriptan] (10 µM), the morphology score in assay [1] came out at 0.205. In addition, the SARS-CoV-2 infection rate in assay [2] is 98% (inactive).
In the case of `C=C(c1ccccc1OCc1cccc(Cl)c1)n1ccnc1` [croconazole] (10 µM), the morphology score in assay [1] came out at 0.0614. Besides, the SARS-CoV-2 infection rate in assay [2] is 104% (inactive).
For `CN1C(=O)N(c2cc(Cl)cc(Cl)c2)C(=O)[C@]12CN(Cc1cc(C(=O)O)cs1)C[C@H]2c1ccc(C#N)cc1` (10 µM) the same measures were 0.281 and 92.5% (inactive).
For `Cc1c(OCC(F)(F)F)ccnc1C[S+]([O-])c1nc2ccccc2[nH]1` (centres undefined) [lansoprazole] (10 µM) the same measures were 0.115 and 99% (inactive).
In turn, `CCCCN(Cc1ccc(C(=O)NO)cc1)C(=O)Nc1ccccc1` [nexturastat-A] (0.833333 µM) came in with a morphology score in assay [1] of 0.112. In addition, the SARS-CoV-2 infection rate in assay [2] is 105% (inactive).
In turn, `C1COC(NC(C2CC2)C2CC2)=N1` [rilmenidine] (10 µM) yielded a morphology score in assay [1] of -0.0313. The SARS-CoV-2 infection rate in assay [2] is 99.5% (inactive).
In assay [1], `CCC(CC)[C@H](NC(C)=O)[C@@H]1[C@H](O)[C@@H](C(=O)O)C[C@H]1NC(=N)N` [peramivir] (10 µM) showed a morphology score of 0.00579. Also, the SARS-CoV-2 infection rate in assay [2] is 102% (inactive).
For `CCCCc1ccc(NS(=O)(=O)c2ccc(F)cc2)cc1` (10 µM) the same measures were 0.122 and 102% (inactive).
For `CCCCc1nc(Cl)c(CO)n1Cc1ccc(-c2ccccc2-c2nnn[nH]2)cc1` [losartan] (10 µM) the same measures were 0.0837 and 99.5% (inactive).
For `Cc1cccc(C)c1NC(=O)C[N+](C)(C)C` (10 µM) the same measures were 0.198 and 97% (inactive).
Consider `CCC(=O)O[C@@](Cc1ccccc1)(c1ccccc1)[C@@H](C)CN(C)C` [levopropoxyphene] (10 µM), for which the morphology score in assay [1] is -0.0577. Moreover, in assay [2], the SARS-CoV-2 infection rate is 109% (inactive).
`O=C(O)c1ccc(Nc2ncc3c(n2)-c2ccc(Cl)cc2C(c2c(F)cccc2F)=NC3)cc1` (10 µM): the morphology score in assay [1] is 0.00168. The SARS-CoV-2 infection rate in assay [2] is 109% (inactive).
On to `CCOC(=O)c1ncn2c1CN(C)C(=O)c1cc(N=[N+]=[N-])ccc1-2` (10 µM), for which the morphology score in assay [1] came to 0.00535. For the same compound, the SARS-CoV-2 infection rate in assay [2] was 110% (inactive).
For `C=C1C(=O)[C@]23[C@H](O)[C@H]1CC[C@H]2[C@@]12CO[C@]3(O)[C@@H](O)[C@@H]1C(C)(C)CC[C@@H]2O` [Oridonin (Isodonol)] (0.833333 µM) the same measures were 0.108 and 97% (inactive).
For `CN(C)CCC=C1c2ccccc2C=Cc2ccccc21` [cyclobenzaprine] (10 µM) the same measures were 0.228 and 78% (inactive).
For `CNCc1ccc(C)c(NC(=O)c2ccc(Nc3nc(-c4ccccc4)c4ccccc4n3)cc2)c1` (0.833333 µM) the same measures were 0.213 and 98% (inactive).
Take `O=C1C(Cl)=C(NCCN2CCOCC2)C(=O)c2ncccc21` (0.833333 µM): the morphology score in assay [1] amounted to 0.143. Besides, in assay [2], the SARS-CoV-2 infection rate is 94% (inactive).
For `CN(Cc1cnc2nc(N)nc(N)c2n1)c1ccc(C(=O)N[C@@H](CCC(=O)O)C(=O)O)cc1` [methotrexate] (10 µM) the same measures were -0.183 and 100% (inactive).
In assay [1], `O=C(Nc1cnccc1Cl)N1CCN(Cc2ccc3c(c2)OC(F)(F)O3)CC1` (10 µM) gave a morphology score of 0.0915. Further, the SARS-CoV-2 infection rate in assay [2] is 106% (inactive).
For `O=c1c2ccccc2oc2ccccc12` [xanthone] (10 µM) the same measures were 0.219 and 104% (inactive).
For `O=C(c1cc(S(=O)(=O)Nc2ccccc2F)c(F)cc1Cl)N1CCN2CCC[C@@H]2C1` (10 µM) the same measures were 0.0625 and 104% (inactive).
`Cc1cccc(-c2[nH]c(C(C)(C)C)nc2-c2ccc3c(c2)OCO3)n1` (10 µM) returned a morphology score in assay [1] of -0.132. Moreover, in assay [2], the SARS-CoV-2 infection rate is 115% (inactive).
